Reference: PubChem BioAssay (NCI)
Compounds without any hit were thinned out: in the full panel of roughly 79,000, 15% have a hit. Calls of active or inactive are those of the source. Rule as the data show it: active = growth inhibition above about 70%; inactive = the rest.

Experiments:
[1] = NCI Yeast Anticancer Drug Screen. Data for the rad52 strain (AID 147);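 also: 0% = growth of vehicle-treated control cultures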; details: S. cerevisiae rad52 mutant growth inhibition, stronger effect = higher value
Method in brief: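 Measured: yeast growth inhibition. System: strain with a defined DNA damage repair alteration. Reference: vehicle-treated control cultures.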

[2] = NCI Yeast Anticancer Drug Screen. Data for the wt1 strain (AID 149);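 also: 0% = growth of vehicle-treated wt1 cultures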; details: S. cerevisiae wt1 strain (SPY 50644) growth inhibition, stronger effect = higher value
Method in brief: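 The wt1 strain was treated with compounds, and growth was compared with vehicle-treated cultures to give inhibition.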

[3] = NCI Yeast Anticancer Drug Screen. Data for the rad50EPP+ strain (AID 151);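 also: 0% = growth of vehicle-treated control cultures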; details: S. cerevisiae rad50 mutant strain, stronger effect = higher value
Method in brief: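 One strain with a rad50 alteration (rad50EPP+) was compound-treated, its growth then compared to that of vehicle controls.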

[4] = NCI Yeast Anticancer Drug Screen. Data for the mgt1 strain (AID 153); details: S. cerevisiae mgt1 mutant growth inhibition, stronger effect = higher value
Method in brief: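 After exposure of the mgt1 yeast mutant to compound, growth was measured and reported as inhibition compared with vehicle controls.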

[5] = NCI Yeast Anticancer Drug Screen. Data for the rad50 strain (AID 155);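 also: 0% = growth of vehicle-only cultures of the same strain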; details: S. cerevisiae rad50 strain growth inhibition, stronger effect = higher value
Method in brief: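 Cells are treated with compound, grown, and their growth is then scored against vehicle-only cultures of the same repair-deficient yeast strain.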

[6] = NCI Yeast Anticancer Drug Screen. Data for the mec2-1 strain (AID 157); details: S. cerevisiae mec2-1 strain, stronger effect = higher value
Method in brief: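 Test agents were screened against the mec2-1 yeast strain, with defined DNA repair or cell cycle alteration. Growth was scored as inhibition against vehicle-only controls.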

[7] = NCI Yeast Anticancer Drug Screen. Data for the rad14 strain (AID 159);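 also: 0% = growth of vehicle-treated control cultures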; details: S. cerevisiae rad14 strain growth inhibition, stronger effect = higher value
Method in brief: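 Readout: yeast growth inhibition, referenced to vehicle-only cultures. Strain bears a defined alteration in DNA damage repair.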

[8] = NCI Yeast Anticancer Drug Screen. Data for the sgs1 mgt1 strain (AID 161);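 also: 0% = growth of cultures given vehicle only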; details: S. cerevisiae sgs1 mgt1 strain, stronger effect = higher value
Method in brief: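 Test agents were incubated with a DNA-repair-mutant yeast strain. Growth was then read and compared against vehicle-treated controls.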

[9] = NCI Yeast Anticancer Drug Screen. Data for the CLN2oe strain (AID 163);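 also: 0% = growth of vehicle-only control cultures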; details: S. cerevisiae CLN2oe strain, stronger effect = higher value
Method in brief: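 Here, growth inhibition in a cell-cycle-altered yeast strain after compound exposure was quantified against vehicle control growth.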

[10] = NCI Yeast Anticancer Drug Screen. Data for the cln2 rad14 strain (AID 165);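 also: 0% = growth equal to vehicle treated cultures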; details: S. cerevisiae cln2 rad14 strain, stronger effect = higher value
Method in brief: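 Growth of compound-exposed yeast (cln2 rad14 genotype) measured and expressed as inhibition relative to vehicle.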

[11] = NCI Yeast Anticancer Drug Screen. Data for the bub3 strain (AID 167); details: S. cerevisiae bub3 mutant strain, stronger effect = higher value
Method in brief: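 Part of a panel of yeast mutants defective in DNA damage repair or cell cycle regulation. Each strain is grown with compound, and inhibition is calculated relative to solvent-treated cultures.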

[12] = NCI Yeast Anticancer Drug Screen. Data for the wt2 strain (AID 169);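 also: 0% = growth of vehicle-treated yeast cultures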; details: S. cerevisiae wt2 strain growth inhibition, stronger effect = higher value
Method in brief: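 Genetically defined yeast strains from a DNA-repair/cell-cycle panel were used. Compound-exposed yeast growth was measured, and the inhibition was calculated relative to vehicle treatment.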

[13] = NCI Yeast Anticancer Drug Screen. Data for the mlh1 strain (AID 171);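 also: 0% = growth of vehicle-treated control cultures of the same strain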; details: S. cerevisiae mlh1 strain growth inhibition, stronger effect = higher value
Method in brief: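 Here the genetically defined yeast mutant is grown with each compound, and the extent to which its growth falls below that of vehicle-exposed cells is reported.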

[14] = NCI Yeast Anticancer Drug Screen. Data for the sgs1 strain (AID 173);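 also: 0% = growth of vehicle-only control cultures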; details: S. cerevisiae sgs1 mutant, stronger effect = higher value
Method in brief: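 Relative growth inhibition, referenced to vehicle, was determined in a yeast strain with a defined alteration affecting DNA damage repair or cell cycle control after compound exposure.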

[15] = NCI Yeast Anticancer Drug Screen. Data for the mlh1 rad18 strain (AID 175); details: S. cerevisiae mlh1 rad18 strain growth inhibition, stronger effect = higher value
Method in brief: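 In this whole-cell yeast screen, a strain with altered DNA damage repair is challenged with compound, and its growth is measured against matched vehicle-treated controls.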

[16] = NCI Yeast Anticancer Drug Screen. Data for the rad18 strain (AID 177); details: S. cerevisiae rad18 mutant growth inhibition, stronger effect = higher value
Method in brief: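 Screen uses a yeast strain with a defined lesion in DNA damage repair; compound effect is read as loss of growth compared to untreated vehicle cultures.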

[17] = at 5.0 µM (retest, dose inferred, filed as 0.5)
[18] = at 50.0 µM (retest, dose inferred, filed as 5.0)

Measured: growth inhibition

CCCCCCCCCCCCCCCCP(=O)(O)OCC(N)C(=O)O (stereo unspecified)
inactive: [1]; at 1.2 µM -5% | [1]; at 3.7 µM -40% | [1]; at 11.0 µM -38% | [1]; at 33.0 µM -15% | [2]; at 1.2 µM -38% | [2]; at 3.7 µM -46% | [2]; at 11.0 µM -46% | [2]; at 33.0 µM -31% | [3]; at 1.2 µM 0% | [3]; at 3.7 µM -5% | [3]; at 11.0 µM 5% | [3]; at 33.0 µM 20% | [3]; at 100.0 µM 69% | [4]; at 1.2 µM 15% | [4]; at 3.7 µM 21% | [4]; at 11.0 µM 7% | [4]; at 33.0 µM 43% | [5]; at 1.2 µM -14% | [5]; at 3.7 µM -14% | [5]; [17] -19% | [5]; at 11.0 µM -39% | [5]; at 33.0 µM 6% | [5]; [18] 46% | [5]; at 50.0 µM 66.9% | [6]; at 1.2 µM -22% | [6]; at 3.7 µM -24% | [6]; [17] -11% | [6]; at 11.0 µM -25% | [6]; at 33.0 µM -20% | [6]; [18] 3% | [6]; at 50.0 µM 58.8% | [7]; at 1.2 µM -67% | [7]; at 3.7 µM -61% | [7]; at 11.0 µM -55% | [7]; at 33.0 µM -47% | [8]; [17] -11% | [8]; [18] 39% | [9]; at 1.2 µM 1% | [9]; at 3.7 µM -3% | [9]; at 11.0 µM 0% | [9]; at 33.0 µM -6% | [9]; at 100.0 µM -8% | [10]; [17] 23% | [10]; [18] 7% | [10]; at 50.0 µM 60.9% | [11]; at 1.2 µM -1% | [11]; at 3.7 µM 1% | [11]; [17] -9% | [11]; at 11.0 µM 0% | [11]; at 33.0 µM -1% | [11]; [18] -8% | [11]; at 50.0 µM 60.1% | [11]; at 100.0 µM -13% | [12]; at 1.2 µM -1% | [12]; at 3.7 µM -2% | [12]; at 11.0 µM -4% | [12]; at 33.0 µM -2% | [12]; at 100.0 µM -3% | [13]; at 1.2 µM -18% | [13]; at 3.7 µM -26% | [13]; at 11.0 µM -53% | [13]; at 33.0 µM 20% | [14]; at 1.2 µM -31% | [14]; at 3.7 µM -58% | [14]; at 11.0 µM -44% | [14]; at 33.0 µM 18% | [15]; [17] -34% | [15]; [18] 29% | [16]; at 1.2 µM -3% | [16]; at 3.7 µM -8% | [16]; at 11.0 µM -10% | [16]; at 33.0 µM 14%
active: [1]; at 100.0 µM 95% | [2]; at 100.0 µM 97% | [4]; at 100.0 µM 97% | [5]; at 100.0 µM 96% | [6]; at 100.0 µM 96% | [7]; at 100.0 µM 93% | [8]; at 50.0 µM 93.5% | [13]; at 100.0 µM 96% | [14]; at 100.0 µM 95% | [15]; at 50.0 µM 73.9% | [16]; at 100.0 µM 97%

NNc1ccccc1Cl
inactive: [1]; at 1.2 µM 40% | [2]; at 1.2 µM 40% | [3]; at 1.2 µM 56% | [4]; at 1.2 µM 25% | [4]; at 3.7 µM 42% | [5]; at 1.2 µM 39% | [5]; [17] 21% | [6]; at 1.2 µM 19% | [6]; at 3.7 µM 68% | [6]; [17] -8% | [7]; at 1.2 µM 23% | [7]; at 3.7 µM 29% | [8]; [17] 11% | [9]; at 1.2 µM 60% | [10]; [17] 41% | [11]; at 1.2 µM 38% | [12]; at 1.2 µM 42% | [12]; at 3.7 µM 66% | [13]; at 1.2 µM 44% | [14]; at 1.2 µM 47% | [16]; at 1.2 µM 46%
active: [1]; at 3.7 µM 72% | [1]; at 11.0 µM 78% | [1]; at 33.0 µM 95% | [1]; at 100.0 µM 96% | [2]; at 3.7 µM 73% | [2]; at 11.0 µM 81% | [2]; at 33.0 µM 95% | [2]; at 100.0 µM 97% | [3]; at 3.7 µM 80% | [3]; at 11.0 µM 92% | [3]; at 33.0 µM 95% | [3]; at 100.0 µM 94% | [4]; at 11.0 µM 79% | [4]; at 33.0 µM 96% | [4]; at 100.0 µM 96% | [5]; at 3.7 µM 83% | [5]; at 11.0 µM 80% | [5]; at 33.0 µM 96% | [5]; [18] 97% | [5]; at 50.0 µM 89.2% | [5]; at 100.0 µM 97% | [6]; at 11.0 µM 84% | [6]; at 33.0 µM 97% | [6]; [18] 99% | [6]; at 50.0 µM 90.7% | [6]; at 100.0 µM 97% | [7]; at 11.0 µM 76% | [7]; at 33.0 µM 96% | [7]; at 100.0 µM 96% | [8]; [18] 96% | [8]; at 50.0 µM 92.3% | [9]; at 3.7 µM 93% | [9]; at 11.0 µM 96% | [9]; at 33.0 µM 97% | [9]; at 100.0 µM 98% | [10]; [18] 98% | [10]; at 50.0 µM 89.5% | [11]; at 3.7 µM 89% | [11]; [17] 86% | [11]; at 11.0 µM 93% | [11]; at 33.0 µM 97% | [11]; [18] 98% | [11]; at 50.0 µM 89.5% | [11]; at 100.0 µM 97% | [12]; at 11.0 µM 83% | [12]; at 33.0 µM 96% | [12]; at 100.0 µM 96% | [13]; at 3.7 µM 80% | [13]; at 11.0 µM 89% | [13]; at 33.0 µM 97% | [13]; at 100.0 µM 97% | [14]; at 3.7 µM 86% | [14]; at 11.0 µM 90% | [14]; at 33.0 µM 96% | [14]; at 100.0 µM 97% | [15]; [17] 82% | [15]; [18] 97% | [15]; at 50.0 µM 88.2% | [16]; at 3.7 µM 86% | [16]; at 11.0 µM 84% | [16]; at 33.0 µM 95% | [16]; at 100.0 µM 97%
